Values without a mark were called inactive.
These molecules were tested on Vero E6 infected with SARS-CoV-2 (assay: inhibition of SARS-CoV-2 cytopathic effect; higher = more antiviral protection, active = above 15). Details: 1 nM; 48 h.

In order of falling “inhibition of SARS-CoV-2 cytopathic effect” value:
1. CCCCCCCCCCCC(=O)N(CCO)CCO [lauric-diethanolamide]  1.82%
2. NC(=O)c1[nH]cnc1O  0.65%
3. NC(=O)C1=CN([C@@H]2O[C@H](COP(=O)(O)OP(=O)(O)OC[C@H]3O[C@@H](n4cnc5c(N)ncnc54)[C@H](O)[C@@H]3O)[C@@H](O)[C@H]2O)C=CC1 [coenzyme-I]  -3.2%
4. CC(Oc1ccc(O)cc1)(P(=O)(O)O)P(=O)(O)O  -3.21%

Same assay, conditions: 8.33 nM; 48 h

In order of falling “inhibition of SARS-CoV-2 cytopathic effect” value:
1. CCOC(=O)C(=O)Nc1cccc(OC)c1C(N)=O  7.85%
2. CCCCCCN(CCCCCC)C(=O)Cc1c(-c2ccc(F)cc2)[nH]c2ccccc12  3.61%
3. COc1cccc(Nc2c(C(N)=O)cnc3c(C)cc(S(=O)(=O)c4cccc(C(=O)N(C)C)c4)cc23)c1  3.12%
4. CC(C[N+](C)(C)C)OC(N)=O (stereo not drawn) [bethanechol]  2.96%
5. O=C(NN1C(=O)[C@@H]2[C@@H]3C=C[C@@H]([C@H]4C[C@@H]34)[C@@H]2C1=O)c1ccc(C(F)(F)F)cc1 [tecovirimat]  2.44%
6. O=c1ccc2ccc(OCCCCN3CCN(c4cccc5sccc45)CC3)cc2[nH]1 [brexpiprazole]  2.4%
7. CNC(=O)[C@@H](NC(=O)[C@H](CC(C)C)[C@H](O)C(=O)NO)C(C)(C)C [marimastat]  2.33%
8. NCCNCCNCCN [trientine]  2.23%
9. CC[C@H]1[C@@H](O)[C@@H]2[C@H](CC[C@]3(C)[C@@H]([C@H](C)CCOS(=O)(=O)O)CC[C@@H]23)[C@@]2(C)CC[C@@H](O)C[C@@H]12  1.92%
10. O=C(O)CCCCC(CCSCc1ccccc1)SCc1ccccc1 (stereo not drawn)  1.84%
11. CCCCCCCCCCCC(=O)N(CCO)CCO [lauric-diethanolamide]  1.8%
12. NC(=O)c1[nH]cnc1O  1.77%
13. CCC1(C)CC(=O)NC1=O (stereo not drawn) [ethosuximide]  1.45%
14. CC(C)NC(=O)c1ccc(C#Cc2ccncc2)cn1  1.41%
15. O=C(Nc1ccc(N2CCC(C(=O)N3CCOCC3)CC2)cc1)c1cnc(Oc2ccccc2)nc1  1.26%
16. Cc1ccc(-n2nc(C(C)(C)C)cc2NC(=O)Nc2ccc(OCCN3CCOCC3)c3ccccc23)cc1 [doramapimod]  1.14%
17. CCCN1CCN(c2ccc(C(=O)NC3(C(=O)NCC#N)CCCCC3)cc2)CC1 [balicatib]  0.96%
18. C#C[C@]1(O)CC[C@H]2[C@@H]3CCC4=C(CCC(=O)C4)[C@H]3CC[C@@]21C [noretynodrel]  0.96%
19. Cc1cccc(C(=O)NCN2CCN(c3ccccc3C#N)CC2)c1  0.9%
20. NCCCC[C@H](NC(=O)[C@@H](Cc1cc(Br)c(O)c(Br)c1)NC(=O)N1CCC(N2Cc3ccccc3NC2=O)CC1)C(=O)N1CCN(c2ccncc2)CC1  0.87%
21. CC(=O)O[C@]1(C(C)=O)CC[C@H]2[C@@H]3C[C@H](C)C4=CC(=O)CC[C@]4(C)[C@H]3CC[C@@]21C [medroxyprogesterone-acetate]  0.71%
22. N=C(N)c1ccc(-c2ccc(-c3ccc(C(=N)N)cc3)o2)cc1 [furamidine]  0.26%
23. COC(=O)C1=C(C)NC(C)=C(C(=O)OC)C1c1ccccc1[N+](=O)[O-] [nifedipine]  0.14%
24. N[C@H]1C(O)O[C@H](CO)[C@@H](O)[C@@H]1O (mixture of isomers) [glucosamine]  0.07%
25. CN(C)C(=O)Oc1ccc[n+](C)c1 [mestinon]  -0.26%
26. CC(C)Oc1ccc(-c2nc(-c3cccc4c3CC[C@@H]4NCCO)no2)cc1C#N [ozanimod]  -0.27%
27. CC(C)Nc1nc2cc(Cl)c(Cl)cc2n1[C@H]1O[C@@H](CO)[C@H](O)[C@@H]1O [maribavir]  -0.5%
28. O=C(O)c1c(Sc2ccccc2)c2cc(Cl)ccc2n1Cc1ccc(Cl)cc1  -0.87%
29. C/C=C(/C(=C/C)c1ccc(O)cc1)c1ccc(O)cc1 [dienestrol]  -0.9%
30. Cc1ccc(S(=O)(=O)n2c(N)nc3ccccc32)cc1  -0.92%
31. O=C(O)CNC(=O)c1c(O)c2ccccc2n(Cc2ccccc2)c1=O  -1.09%
32. O=S(=O)(F)Cc1ccccc1 [phenylmethylsulfonyl-fluoride]  -1.22%
33. NC1CCN(c2cccc(Cl)n2)CC1  -1.55%
34. COc1cc(C)[nH]c(=O)c1CNC(=O)c1c(C)n([C@H](C)C2CCOCC2)c2ccccc12  -1.57%
35. CC(Oc1ccc(O)cc1)(P(=O)(O)O)P(=O)(O)O  -1.85%
36. Cc1nc(Nc2ncc(C(=O)Nc3c(C)cccc3Cl)s2)cc(N2CCN(CCO)CC2)n1 [dasatinib]  -1.86%
37. CC(C)(C)C[C@@H]1N[C@@H](C(=O)N[C@H]2CC[C@H](O)CC2)[C@H](c2cccc(Cl)c2F)[C@]12C(=O)Nc1cc(Cl)ccc12  -2.43%
38. CNC(C)(C)Cc1ccccc1 [mephentermine]  -4.1%
39. NC(=O)C1=CN([C@@H]2O[C@H](COP(=O)(O)OP(=O)(O)OC[C@H]3O[C@@H](n4cnc5c(N)ncnc54)[C@H](O)[C@@H]3O)[C@@H](O)[C@H]2O)C=CC1 [coenzyme-I]  -4.29%

From the supplement of paper PMC13380429
